Screens: PubChem BioAssay, National Center for Advancing Translational Sciences (NCATS)
POLH inh – qHTS for Inhibitors of Polymerase Eta. recombinant Pol eta, fluorescent DNA replication assay. Potency, µM (highest dose often 114 µM), without a hit: at the top dose activity change, negative = inhibition, hits mostly inhibitors. 390,000 compounds, 1.2% hits. AID 588591, 2011; note: potency is the fitted concentration of half-maximal effect; % is set by controls: 0 for no effect and ±100 for the full control effect
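Pol eta at 10 nM preincubated with compounds 15 min at room temperature; reaction started with fluorescent substrate (50 nM final) and read kinetically at 0 and 10 min.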
POLB inh – qHTS Assay for Inhibitors of DNA Polymerase Beta; Pol beta primer extension/strand displacement, fluorescence kinetic; AID 485314, 2010; Potency, µM (doses to about 114 µM), without a hit: top-dose activity change, negative = inhibition, hits mostly inhibitors; P06746; 340,000 compounds, 1.3% hits; note: potency is the fitted concentration of half-maximal effect; % is set by controls: 0 for no effect and ±100 for the full control effect
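Homogeneous kinetic assay of primer extension and strand displacement by 10 nM Pol beta, preincubated 15 min at room temperature with compound before 50 nM substrate (final) was added. Read at 0 and 10 min; four-parameter Hill fit.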
PI5P4K alpha inh – qHTS for Inhibitors of phosphatidylinositol 5-phosphate 4-kinase (PI5P4K); Phosphatidylinositol 5-phosphate 4-kinase type-2 alpha (Homo sapiens), P48426; PI5P4Kalpha enzyme, ADP-Glo luminescence, 60 min; hits give low values; max response, %; 330,000 compounds, 1.2% hits; active = max response of -50% or lower; inconclusive = between -30% and -50%; inactive = -30% or higher; note: value at the top dose of about 77 µM; % is set by controls: 0 for no effect and ±100 for the full control effect
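Compounds were pin-transferred onto PI5P4Kalpha and substrate in HEPES pH 7.4 buffer with EGTA, CHAPS and 5% DMSO. ATP (5 microM final) started the reaction, which ran 60 minutes at room temperature before ADP-Glo detection.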
POLK inh – qHTS for Inhibitors of Polymerase Kappa | purified Pol kappa, fluorescent DNA synthesis assay, 10 min | 400,000 compounds, 0.53% hits | Potency, µM (series often up to 107 µM), for the others: at the top dose activity, negative = inhibition, actives largely listed as inhibitors | AID 588579, 2011; note: potency is the fitted concentration of half-maximal effect; % is set by controls: 0 for no effect and ±100 for the full control effect
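50 nM final substrate added after 15 min RT preincubation of 10 nM Pol kappa with compound; fluorescence read at 0 and 10 min.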
POLI inh – qHTS for Inhibitors of Polymerase Iota | AID 588590, 2011 | Pol iota fluorescent replication assay, 10 min | 390,000 compounds, 1% hits | DNA polymerase iota (Homo sapiens), Q9UNA4 | Potency, µM (highest dose often 115 µM), without a hit: at the highest dose activity, negative = inhibition, most hits filed as inhibitors; note: potency is the fitted concentration of half-maximal effect
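Pol iota at 10 nM preincubated 15 min with compounds at room temperature; reaction started with fluorescent substrate, 50 nM final. Fluorescence read kinetically at 0 and 10 min; buffer-only wells as negative control.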
12-LOX inh – Primary qHTS assay for inhibitors of human arachidonate 12S-lipoxygenase (ALOX12): Round 2; Polyunsaturated fatty acid lipoxygenase ALOX12 (Homo sapiens), P18054; purified 12hLO, xylenol orange hydroperoxide absorbance; Potency, µM (highest dose often 108 µM), for the others: at the top dose activity change, negative = inhibition, hits mostly inhibitors; 580,000 compounds, 1.1% hits; AID 1671190, 2021; note: potency is the fitted concentration of half-maximal effect; % is set by controls: 0 for no effect and ±100 for the full control effect
Target sequence (P18054 whole entry, looked up): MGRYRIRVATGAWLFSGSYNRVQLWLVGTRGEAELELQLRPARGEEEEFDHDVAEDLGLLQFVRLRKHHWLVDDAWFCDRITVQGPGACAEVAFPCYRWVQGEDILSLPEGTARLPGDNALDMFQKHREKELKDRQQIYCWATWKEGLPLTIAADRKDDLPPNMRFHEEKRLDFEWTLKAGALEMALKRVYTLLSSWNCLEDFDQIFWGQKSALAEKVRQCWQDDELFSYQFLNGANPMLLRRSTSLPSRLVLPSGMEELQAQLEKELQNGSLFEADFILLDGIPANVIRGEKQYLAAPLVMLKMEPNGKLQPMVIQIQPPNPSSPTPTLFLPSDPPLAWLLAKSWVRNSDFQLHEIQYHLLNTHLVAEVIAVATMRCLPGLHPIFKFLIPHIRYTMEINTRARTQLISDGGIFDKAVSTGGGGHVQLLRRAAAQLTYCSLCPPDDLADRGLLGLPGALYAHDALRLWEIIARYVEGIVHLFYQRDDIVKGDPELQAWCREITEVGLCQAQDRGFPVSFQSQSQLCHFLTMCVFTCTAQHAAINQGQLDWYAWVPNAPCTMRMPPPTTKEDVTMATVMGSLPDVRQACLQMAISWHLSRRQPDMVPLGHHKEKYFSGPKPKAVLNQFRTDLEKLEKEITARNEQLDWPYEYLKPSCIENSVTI
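Purified human 12hLO at 150 nM in 25 mM Hepes, 0.01% Triton X-100, pH 7.0, preincubated 15 min at room temperature with compound. Reaction started with 40 uM arachidonic acid, 30 min at room temperature. Hydroperoxide measured by Fe-xylenol orange, 573/405 nm absorbance ratio.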
Numbers without * were called inactive; ? = inconclusive; . = no result given; [ ] = remark or other dose. A selection: hits, their analogues and other compounds. The true share with any hit is near 2.9%. Unless noted, calls come from the whole dose curve; as a rule, active = well fitted inhibition curve with a large enough effect; inconclusive = small, poorly fitted or top-dose-only effect, or another doubt; inactive = no such curve, though single readings can be large or run the other way.

SMILES	POLH inh	POLB inh	PI5P4K alpha inh	POLK inh	POLI inh	12-LOX inh
O=C(O)Cc1ccc2[nH]c3ccccc3c2c1	.	.	.	.	.	-5.2%
Cc1ccc(C)c(N=Cc2ccccc2[N+](=O)[O-])c1	.	.	.	.	.	0.7%
COc1cccc(CC2(CO)CCCN(C/C=C/c3ccccc3OC)C2)c1 (centres undefined)	-7.7%	-1.3%	-0.8	-3.8%	21.5%	-23.5%
CCOc1ccc(S(=O)(=O)Nc2cc(NS(=O)(=O)c3ccc(OCC)cc3)cc(C(=O)O)c2)cc1	25.1µM*	.	-25.5	79.4µM*	?	21.5%
CC(Sc1ccc(C(F)(F)F)cn1)C(=O)NC(C)(C#N)C(C)C (centres undefined)	.	.	.	.	.	-3.9%
O=C(CSc1nnnn1-c1ccccc1)NC(=O)NCc1ccco1	8.91µM*	39.8µM*	-60.5*	?	20µM*	?
CCOC(=O)c1cnc(-n2[nH]c(C)c(Cc3ccccc3)c2=O)[nH]c1=O	?	3.16µM*	-8.8	-3.2%	?	-16.3%
CC(C)Cc1nnc(NC(=O)c2cc3c(s2)CCC3)s1	-28.2%	-25.8%	-22.5	?	28.2µM*	?
CCc1ccc(NC(=O)Nc2ccc3sc(NC(C)=O)nc3c2)cc1	.	.	.	.	.	7.08µM*
Cc1ccc(Cn2c(-n3nc(C)c(C)c3C)nc3c2c(=O)n(CC(N)=O)c(=O)n3C)cc1	.	.	.	.	.	6.2%
CCOC(=O)c1cnc(SSc2ncc(C(=O)OCC)c(N)n2)nc1N	3.2%	12.7%	-70.9*	-6.6%	-5.8%	?
COc1cc(/C=C(\C#N)C(=O)Nc2nnc(C(F)(F)F)s2)ccc1OCc1ccc(C(F)(F)F)cc1C(F)(F)F	.	.	.	6.7µM*	.	.
Oc1ccc(Cl)cc1CNc1cnc2ccccc2c1	-17.8%	-26.1%	8.1	4.0%	22.7%	39.8µM*
COc1ccc(NC(=S)NCCCCCC(=O)C[N+](=O)[O-])cc1	79.4µM*	-1.0%	-10.7	-3.9%	?	?
CC(Oc1ccc2ccc(=O)oc2c1)C(=O)NCCc1ccc(F)cc1 (centres undefined)	.	.	.	.	.	-9.8%
COc1ccc(CCNC(=O)CCc2c(C)noc2C)cc1OC	.	.	.	.	.	-7.1%
CCC(=O)Oc1ccc(C/C(=N\O)c2ccc(O)cc2O)o1	79.4µM*	?	.	28.2µM*	20µM*	?
O=C(COc1ccc(-n2cnnn2)cc1)N1CCN(S(=O)(=O)c2ccc3ccccc3c2)CC1	.	.	.	.	.	44.7µM*
Cc1c(Nc2cc(Cl)c3nonc3c2[N+](=O)[O-])c(=O)n(-c2ccccc2)n1C	-14.1%	1.0%	0.8	-14.7%	-41.4%	?
CC(=O)Nc1ccc2c(c1)Cc1ccc(Cl)cc1-2	-21.1%	.	16.5	-10.6%	79.4µM*	?
Fc1ccc(N/N=C/c2cccc(Br)c2)c(F)c1	.	.	.	.	.	15.8µM*
CC(Oc1cc2oc(=O)cc(-c3ccccc3)c2cc1Cl)C(=O)NCCCO (centres undefined)	.	.	.	.	.	33.1%
CCOC(=O)c1nnn(-c2nc(N(C)C)nc(N(C)C)n2)c1C	-7.3%	9.4%	-3.6	8.1%	85.2%	0.0%
O=C(CSc1nnc2n(-c3ccccc3)c(=O)c3ccccc3n12)Nc1ccccc1C(F)(F)F	.	.	.	.	.	1.9%
CCCCOC(=O)c1nc2ccccc2nc1Nc1cccc(OC)c1	.	.	.	.	.	6.31µM*
SMILES	POLH inh	POLB inh	PI5P4K alpha inh	POLK inh	POLI inh	12-LOX inh
CC(C)(C)OC(=O)NCC(=O)Oc1cc2oc(=O)cc(-c3ccccc3)c2cc1Cl	-11.8%	-13.5%	-72.4*	-3.7%	7.0%	?
Cc1cccc(NC(=O)CC(C)(C)CC(=O)O)c1C	.	.	.	.	.	10.4%
COc1cc(NC(=S)N2CCC(C(O)(c3ccccc3)c3ccccc3)CC2)cc(OC)c1	-26.2%	0.2%	2.2	-5.9%	-0.2%	39.8µM*
COc1ccc2[nH]c(C(=O)NCc3ccco3)cc2c1	.	.	.	.	.	-4.9%
C/C=C\C=C/C(=O)Nc1cccc(C2=NOC3(C2)C[C@@H](C(N)=O)N(C(=O)/C=C/C=C\C)C3)c1 (some centres undefined)	7.94µM*	6.31µM*	-94.5*	20µM*	10µM*	.
CCCCn1c(CCC(=O)Nc2cc(C)ccc2C)nc2c1c(=O)[nH]c(=O)n2CCC	.	.	.	.	.	-6.4%
O=Cc1c(-c2cccc(Br)c2)[nH]c2ccccc12	.	.	.	.	.	-25.6%
C=C(C)CN(CC)C(=O)CCc1ccco1	.	.	.	.	.	-5.4%
c1ccc(-c2nc(NCc3cc4n(n3)CCCNC4)c3ccccc3n2)cc1	.	.	.	.	.	0.9%
O=C(NC[C@H]1Cn2c(-c3ccc(Cl)cc3)cnc2CO1)Nc1ccccc1	.	.	.	.	.	74.5%[176 µM]
CCNc1nc(NCC)n2c(SCC(=O)Nc3cccc(Cl)c3)nnc2n1	14.1µM*	.	-0.2	?	?	.
Cc1ccnc(N/C=C(\C#N)c2nc(-c3cccc(Br)c3)cs2)c1	-20.6%	35.5µM*	.	-3.6%	?	-26.3%
CC(C)CN(C(=O)COC(=O)c1ccc([N+](=O)[O-])s1)c1c(N)n(Cc2ccccc2)c(=O)[nH]c1=O	3.7%	.	-8.1	-7.5%	-21.6%	-17.1%
COc1ccc(/C=N/NC(=O)c2[nH]c3ccc(Br)cc3c2-c2ccccc2)c(C(=O)O)c1OC	31.6µM*	?	-16.2	1.8%	?	-0.9%
CCOC(=O)c1cc(S(=O)(=O)Nc2ccc3c(c2)OCCO3)[nH]n1	.	.	.	.	.	11.2µM*
CCNc1ncnc2sc3c(c12)CCN(C(=O)c1ccnn1C)C3	.	.	.	.	.	22.2%
Cc1ccccc1NN=Nc1nc2c([nH]1)c(=O)n(C)c(=O)n2C	-2.3%	14.1%	-15.6	4.3%	27.6%	-31.1%
Cc1cccc(OC(=O)Nc2ccc(C(=O)O)c(O)c2)c1	-8.7%	.	-54.5*	.	.	-1.1%
NNc1nc2sc3c(c2c(=O)[nH]1)CCc1ccccc1-3	-6.7%	-23.2%	?	-14.4%	6.7%	35.5µM*
